Reference: PubChem BioAssay AID1159580 (chemical genetic matrix, 2015)
Where “and” joins values, the source holds several entries; their conditions need not be identical. Identical values can stand only once. Screen size: about 5,500 compounds; about 2,000 (36%) were called active. Inconclusive results (about 18%) are left out. No stated cut-off is given here; in the data, active means normalized growth mostly below about 0.91 (no sharp cut-off); inconclusive means no clear call, values can overlap the other calls; inactive means mostly above about 0.92. Some of the results follow.

Experiment: chemical genetic growth profiling, strain panel (AID 1159580);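 further: tested at 20 µM; growth read once vehicle control cultures reached saturation at 30 °C; 1 = growth at the plate median or of vehicle wells; lower values mean less growth of the strain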
Settings: S. cerevisiae deletion strains, growth OD

Measured: normalized growth

NC(=O)c1ncn([C@@H]2O[C@H](CO)[C@@H](O)[C@H]2O)n1
inactive: locus YAL013W, strain DEP1, active compounds read low 1 | locus YAL021C, strain ccr4, active compounds read low 1.02 | locus YAL026C, strain drs2, active compounds read low 0.995 | locus YAL030W, strain snc1, active compounds read low 0.998 | locus YBL061C, strain skt5, active compounds read low 0.975 | locus YBR009C, strain hhf1, active compounds read low 0.992 | locus YBR021W, strain FUR4, active compounds read low 0.965 | locus YBR023C, strain chs3, active compounds read low 0.981 | locus YBR171W, strain sec66, active compounds read low 0.993 | locus YBR229C, strain ROT2, active compounds read low 0.993 | locus YBR231C, strain swc5, active compounds read low 0.997 | locus YBR279W, strain paf1, active compounds read low 0.978 | locus YCL011C, strain gbp2, active compounds read low 0.981 | locus YCL016C, strain dcc1, active compounds read low 0.979 | locus YCL029C, strain bik1, active compounds read low 0.981 | locus YCL061C, strain MRC1, active compounds read low 0.983 | locus YCL069W, strain vba3, active compounds read low 0.996 | locus YCR088W, strain abp1, active compounds read low 0.994 | locus YDL005C, strain med2, active compounds read low 0.982 | locus YDL035C, strain GPR1, active compounds read low 1.02 | locus YDL040C, strain nat1, active compounds read low 0.978 | locus YDL074C, strain BRE1, active compounds read low 1.04 | locus YDL101C, strain DUN1, active compounds read low 0.998 | locus YDL134C, strain PPH21, active compounds read low 1 | locus YDL185W, strain tfp1, active compounds read low 0.978 | locus YDL192W, strain arf1, active compounds read low 0.98 | locus YDR001C, strain nth1, active compounds read low 0.996 | locus YDR069C, strain doa4, active compounds read low 0.989 | locus YDR101C, strain arx1, active compounds read low 0.993 | locus YDR137W, strain rgp1, active compounds read low 0.97 | locus YDR150W, strain NUM1, active compounds read low 0.988 | locus YDR159W, strain sac3, active compounds read low 0.978 | locus YDR162C, strain NBP2, active compounds read low 0.968 | locus YDR195W, strain ref2 0.979 | locus YDR297W, strain sur2, active compounds read low 0.99 | locus YDR318W, strain mcm21, active compounds read low 0.995 | locus YDR334W, strain swr1, active compounds read low 0.99 | locus YDR335W, strain msn5, active compounds read low 0.991 | locus YDR388W, active compounds read low 0.995 | locus YDR392W, strain spt3, active compounds read low 0.995 | locus YDR502C, strain sam2, active compounds read low 0.992 | locus YEL003W, strain gim4, active compounds read low 0.999 | locus YEL037C, strain rad23, active compounds read low 0.993 | locus YEL061C, strain CIN8 (second series), active compounds read low 0.994 | locus YEL061C, strain CIN8, active compounds read low 0.999 | locus YER015W, strain faa2, active compounds read low 0.988 | locus YER016W, strain bim1, active compounds read low 0.988 | locus YER110C, active compounds read low 0.989 | locus YER111C, strain swi4, active compounds read low 0.996 | locus YER155C, strain BEM2 (second series), active compounds read low 0.989 | locus YER155C, strain BEM2, active compounds read low 0.995 | locus YER167W, strain BCK2, active compounds read low 1.01 | locus YFR010W, strain ubp6, active compounds read low 0.999 | locus YGL078C, strain dbp3, active compounds read low 0.985 | locus YGL086W, strain mad1, active compounds read low 0.997 | locus YGL167C, strain pmr1, active compounds read low 0.983 | locus YGL173C, strain kem1, active compounds read low 0.974 | locus YGL227W, strain vid30, active compounds read low 0.986 | locus YGL240W, strain doc1, active compounds read low 0.984 | locus YGL248W, strain PDE1, active compounds read low 0.996 | locus YGL253W, strain hxk2, active compounds read low 0.982 | locus YGR078C, strain PAC10, active compounds read low 1.02 | locus YGR135W, strain pre9, active compounds read low 0.979 | locus YGR229C, strain SMI1, active compounds read low 1.01 | locus YGR252W, strain gcn5, active compounds read low 0.993 | locus YHR013C, strain ard1, active compounds read low 0.953 | locus YHR027C, strain rpn1, active compounds read low 0.974 | locus YHR030C, strain SLT2, active compounds read low 0.999 and 0.988 | locus YHR079C, strain IRE1 (second series), active compounds read low 1 | locus YHR079C, strain IRE1, active compounds read low 0.98 | locus YHR094C, strain hxt1, active compounds read low 0.981 | locus YHR129C, strain ARP1, active compounds read low 1.01 | locus YHR142W, strain chs7, active compounds read low 0.999 | locus YHR200W, strain rpn10, active compounds read low 0.993 | locus YIL066C, strain RNR3, active compounds read low 0.995 | locus YIL073C, strain SPO22, active compounds read low 0.946 | locus YIL125W, strain kgd1, active compounds read low 0.997 | locus YIR030C, strain dcg1, active compounds read low 0.99 | locus YJL092W, strain hpr5, active compounds read low 0.992 | locus YJL095W, strain BCK1 (second series), active compounds read low 0.987 | locus YJL095W, strain BCK1, active compounds read low 1.02 and 0.977 | locus YJL115W, strain asf1, active compounds read low 0.994 | locus YJL129C, strain trk1, active compounds read low 0.995 | locus YJL134W, strain LCB3, active compounds read low 1 | locus YJL154C, strain vps35, active compounds read low 1.01 | locus YJL164C, strain tpk1, active compounds read low 0.978 | locus YJL166W, strain qcr8, active compounds read low 0.988 | locus YJL168C, strain set2, active compounds read low 1 | locus YJL187C, strain SWE1 (second series), active compounds read low 0.983 | locus YJL187C, strain SWE1, active compounds read low 0.986 | locus YJR043C, strain POL32, active compounds read low 0.977 | locus YJR066W, strain TOR1, active compounds read low 0.959
